Experimental findings from PubChem BioAssay (NCI) are described below.

The panel holds about 83,000 compounds, 20% with a hit somewhere; the sample as a whole holds those more often.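 96-well plates, one dose, 48 hours. Percent growth reported; active if below 10.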 Values without a mark were called inactive. The source made the active and inactive calls.

For the assay, the system named is HL-60(TB) leukemia. In words: NCI-60 one-dose screen, 48 h (100 = growth as untreated, 0 = no growth, -100 = all killed). The note with it: 10 µM unless noted.
Regarding `CCN(CC)CCCC(C)Nc1cc(-c2cccc(OC(F)(F)F)c2)nc2ccc(N3CCCC3)cc12` (stereo not given), the growth is -61% (active).

As for `Nc1ccccc1NC(=O)CCCCCCC(=O)Nc1ccc2c(c1)/C(=C/c1ccc[nH]1)C(=O)N2`, the growth was -10.2% (active).

For the molecule `CC(=O)NC(CCC(=O)c1ccccc1)C(=O)O` (stereo not given), the growth is 75.9%.

With `O=C(Nc1nc2ccccc2s1)Nc1ccc([N+](=O)[O-])cc1Cl`, the growth is 78.8%.

In the case of `O=c1ccc2c(ccc3ncccc32)o1`, the growth is 88.8%.

`CC(NC(=O)c1ccccc1)C(=O)Nc1ccccc1` (stereo not given): the growth was 107%.

In the case of `O=C1/C(=C/c2ccc(F)cc2)CN(C(=O)C(Cl)Cl)C/C1=C\c1ccc(F)cc1`, the growth is -34% (active).

For `CCCCCCCCCCC[C@@H](C[C@H]1OC(=O)[C@H]1CCCCCC)OC(=O)[C@@H](CC(C)C)NC=O`, the growth is -3.28% (active).

For `Oc1ccc2c(c1)CCc1ccccc1-2`, the growth is 103%.

`CCOC(=O)c1c(N)sc2cc(O)ccc12`: the growth is 94.1%.

In the case of `CC/C(Cc1ccccc1)=C(\c1ccc(OCCCN(C)C)cc1)c1ccc(OC(=O)NCc2ccccc2)cc1`, the growth is 57.2%.

As for `Cc1ccc(C2Oc3ccccc3C3CC(c4cccs4)=NN32)cc1` (stereo not given), the growth was 97.4%.

Regarding `Nc1ccccc1-c1ccc([N+](=O)[O-])cc1`, the growth was 14.2%.

On to `COc1ccc(-c2ccc3ncc4c(c3c2)n(-c2ccc(N3CCNCC3)c(C(F)(F)F)c2)c(=O)n4C)cn1`, for which the growth is -65.4% (active).

In the case of `CCC1=C(c2ccc(OC)cc2)C(C)Oc2cc(OC(C)=O)ccc21` (stereo not given), the growth was 56.7%.

For `COc1cc(/C(C#N)=C/c2ccc3c(c2OC)OCO3)cc2c1OCO2`, the growth is 26.9%.

Take `O=C(NCCNc1nccc(-c2c(-c3cccc(O)c3)nc3sccn23)n1)c1ccccc1`: the growth was 93.3%.

For `COC(=O)/C=C1/SC(=Nc2ccc([N+](=O)[O-])cc2)N(CCc2c[nH]c3ccccc23)C1=O`, the growth was 69.8%.

For the molecule `Cc1ccc(/C=C/C(=O)c2ccc(NC(=O)CSc3nc4c([nH]3)c(=O)n(C)c(=O)n4C)cc2)c(C)c1`, the growth is 94.5%.

As to `Nc1c(CNCc2nnn(Cc3ccccc3)c2N)nnn1Cc1ccccc1`, the growth was 103%.

With `COc1ccc(-c2cc(-c3ccc(Nc4ccnc5cc(Cl)ccc45)cc3)nc(N3CCOCC3)n2)cc1`, the growth is 7.25% (active).

For the molecule `CCN1CCN(Cc2ccc(Cc3ncc(F)c(-c4cc(F)c5nc(C)n(C(C)C)c5c4)n3)nc2)CC1`, the growth was 27.3%.

With `COc1cc2c3c(c4c5ccccc5[nH]c4c2c(OC)c1OC)C(=O)N(O)C3=O`, the growth was 51.7%.

With `O=C1COCCN1c1ccc(NCc2cn(C(=O)c3ccc(Cl)cc3)c3ccccc23)cc1`, the growth was 90.6%.

Regarding `CC(C)(C)OC(=O)N1CCC(O)[C@@H](O[Si](c2ccccc2)(c2ccccc2)C(C)(C)C)[C@H]1/C=C/c1ccccc1` (stereo not given in full), the growth was 55.9%.

`C=C1C(=O)O[C@H]2[C@H]1CC/C(COC(=O)NCCCCNC(=O)OC/C1=C/CC[C@@]3(C)O[C@H]3[C@H]3OC(=O)C(=C)[C@@H]3CC1)=C\CC[C@@]1(C)O[C@@H]21`: the growth is -50.7% (active).

As for `C/C(Cc1ccc(Cl)cc1)=C(\c1ccc(OCCCN(C)C)cc1)c1ccc(OC(=O)Cc2ccccc2)cc1`, the growth was 88.7%.

`Cn1c2ccccc2c2ssc(=S)c21`: the growth was 43.5%.

Take `O=C(Nc1cccc(-n2ccc3c(NC(=O)c4ccccc4)ncnc32)c1)Nc1ccc(Cl)c(C(F)(F)F)c1`: the growth was -1.92% (active).

As to `CCc1nn2c(-c3ccc(Cl)cc3C)c(-c3cc(OC)c(OC)c(OC)c3)nc2s1`, the growth was 73.6%.

Consider `CCCCNc1nnc(-c2cc(-c3cc4ccccc4o3)nn2-c2ccccc2)o1`, for which the growth was 86.5%.

In the case of `CSc1nc(-c2ccc(O)cc2O)c2c(=O)[nH]c(Nc3ccc(S(=O)(=O)Nc4nc(C)cc(C)n4)cc3)nc2n1`, the growth was 114%.

For `C/C(=N/O)c1ccc(NC(=O)Cn2nc(-c3ccc(Cl)cc3)nc2N)cc1`, the growth was 94.7%.

Regarding `COc1ccc(C(=O)Nc2cccc(-c3cc(=O)c4c(OC)c(OC)c(OC)cc4o3)c2)cc1`, the growth was 44.8%.

For the molecule `C#CCNc1nc(NCCNC(=O)CCl)nc(N(C)CCCCc2ccccc2)n1`, the growth was 107%.

Regarding `Cc1cccc(N2C(=O)/C(=C/C(Cl)=C/c3ccc([N+](=O)[O-])cc3)SC2=S)c1C`, the growth was -13.3% (active).

Turning to `COc1ccc(/C=C/c2nc(Nc3ccc(S(=O)(=O)Nc4cc(C)on4)cc3)c3ccccc3n2)cc1`, the growth is 80.9%.

As to `COC(=O)[C@@]12CC=C(C)[C@]3(C[C@H](c4ccoc4)OC3=O)[C@H]1C=C[C@@H](O)[C@@]2(O)C(=O)OC`, the growth is 107%.

For the molecule `CC(=O)c1c(C)nc(SCC(=O)Nc2ccc(Cl)cc2)n1-c1ccc(Cl)cc1`, the growth is 86.6%.

Take `CCOC(=O)c1cc(Cl)c(O)c(Cl)c1`: the growth is 64.9%.
